High-throughput results (PubChem)
Giardia killer: kills Giardia lamblia; activity change, % at 7.66 µM, hits read low; Giardia lamblia trophozoite viability; AID 540267; 0.15% of 340,000 active; in the data active = activity change below about -80%; inconclusive = between about -30% and that limit;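 also: parasites exposed to compound for two days anaerobically before the ATP read; % is scaled to controls: 0 for no effect and ±100 for the full control effect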
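Giardia trophozoites, 100 cells per well, were exposed to compounds for 48 hrs at 37 deg C under anaerobic conditions; viability was then read as ATP content by bioluminescence after 15-30 min at room temperature.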
MCF10A rereplic: DNA re-replication induction in MCF 10a cells. Potency, µM (top dose mostly 46.1 µM), for the others: top-dose activity, positive = re-replication, actives largely listed as activators. 2.9% of 350,000 active. MCF 10A DNA re-replication, Hoechst nuclear intensity, 48 h. AID 624296; also: potency is read from the fitted curve at half-maximal effect; % of control where 0% means no effect; nearly all actives have a fitted effect of over 50% in size
KB-3-1 tox: KB-3-1 parental cell cytotoxicity; 1.4% of 400,000 active; KB-3-1 viability, CellTiter-Glo ATP luminescence, 72 h; Potency, µM (titrated, usually from 46.1 µM), actives largely listed as cytotoxic; also: potency is read from the fitted curve at half-maximal effect; % is scaled to controls: 0 for no effect and ±100 for the full control effect; nearly all actives have a fitted effect of over 60% in size
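KB-3-1 parental drug-naive adenocarcinoma cells in DMEM/10% FBS, incubated 72 h at 37 C with pin-transferred compounds across a concentration series. Viability by CellTiter-Glo luminescence; concentration-response curves fitted after normalization.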
ASM inhibitor: inhibitors of human secretory acid sphingomyelinase. placental ASM, HMU-PC fluorogenic substrate, 60 min. Potency, µM (series often up to 57.5 µM), for inactives: at the top dose activity change, negative = inhibition, most hits filed as inhibitors. 0.006% of 340,000 active. AID 504937; also: potency is read from the fitted curve at half-maximal effect
Target sequence (P17405 47-631 limits assumed): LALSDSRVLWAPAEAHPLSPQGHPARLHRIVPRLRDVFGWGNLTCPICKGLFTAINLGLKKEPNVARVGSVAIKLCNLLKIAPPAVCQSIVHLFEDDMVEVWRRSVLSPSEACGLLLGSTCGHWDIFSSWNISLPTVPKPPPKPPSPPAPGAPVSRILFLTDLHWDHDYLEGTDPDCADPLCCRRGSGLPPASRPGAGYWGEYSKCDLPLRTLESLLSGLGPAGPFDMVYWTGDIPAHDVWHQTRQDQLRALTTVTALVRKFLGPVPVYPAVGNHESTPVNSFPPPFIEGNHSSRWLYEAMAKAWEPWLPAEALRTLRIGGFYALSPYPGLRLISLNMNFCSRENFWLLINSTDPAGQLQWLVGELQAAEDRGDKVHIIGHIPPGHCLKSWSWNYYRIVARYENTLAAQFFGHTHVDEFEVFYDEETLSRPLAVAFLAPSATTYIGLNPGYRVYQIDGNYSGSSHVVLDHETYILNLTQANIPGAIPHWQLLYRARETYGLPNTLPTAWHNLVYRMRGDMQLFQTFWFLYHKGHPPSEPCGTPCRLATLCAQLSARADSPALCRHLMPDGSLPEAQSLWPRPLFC
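HMU-PC0 cleavage (9 uM final) by human placental ASM, 60 min at 37 °C following 10 min compound exposure at RT; stopped at pH 10, fluorescence Ex 386/Em 447 nm.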
SW480 rereplic: inducers of DNA re-replication in SW480 colon cancer cells. SW480 DNA re-replication, Hoechst DNA content imaging, 48 h. Potency, µM (doses to about 46.1 µM), inactives show at the highest dose re-replication activation, hits mostly activators. 1.8% of 340,000 active. AID 624297; also: potency is read from the fitted curve at half-maximal effect; % of control where 0% means no effect; nearly all actives have a fitted effect of over 55% in size
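Compounds, transferred as 23 nL by pin tool, were incubated with cells for 48 hr; DNA content per nucleus was then quantified by Hoechst staining and fluorescence plate imaging.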
KB-V1 MDR tox: kills drug-selected multidrug resistant KB-V1 cells; Potency, µM (series often up to 46.1 µM), usual class: cytotoxic; 3.4% of 400,000 active; AID 1347076; KB-V1 MDR cells viability, CellTiter-Glo, 72 h; also: potency is read from the fitted curve at half-maximal effect; % is scaled to controls: 0 for no effect and ±100 for the full control effect; nearly all actives have a fitted effect of over 60% in size
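KB-V1 cells (P-gp-expressing MDR subline of KB-3-1) in phenol-red-free DMEM with 10% FBS were exposed to library compounds over a concentration series for 72 h at 37 degrees C. Viability read by CellTiter-Glo luminescence; concentration-effect curves fitted after normalization.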
The depositor's hits bear a star; [ ] = dose if it differs, or a comment. The list is not random: actives were taken first. Their share in the collection is about 6.9%. Unless noted, calls follow the shape of the dose curve; as a rule, active = well fitted curve in the direction sought with a large enough effect; inconclusive = small, poorly fitted or top-dose-only effect, or another doubt; inactive = no such curve, though single readings can be large; an effect the other way counts as inactive or inconclusive.

C=CCc1cc(OC)c(O)c(C(=O)NCCO)c1 was read as MCF10A rereplic 1.9% and SW480 rereplic -8.7%.
COc1ccc(/C=C/C(=O)c2ccncc2)c2ccccc12 was read as Giardia killer -8.8, MCF10A rereplic 11.6µM*, KB-3-1 tox inactive, ASM inhibitor -2.7%, SW480 rereplic inconclusive and KB-V1 MDR tox inactive.
COc1ccc(-c2oc3ncn(CCN4CCOCC4)c(=N)c3c2-c2ccc(OC)cc2)cc1 was read as Giardia killer 21.9, MCF10A rereplic 13µM*, KB-3-1 tox inconclusive, ASM inhibitor 6.1%, SW480 rereplic inconclusive and KB-V1 MDR tox inconclusive.
Screening CCCNS(=O)(=O)c1ccc(CCC(=O)N2CCN(c3ccc(OC)cc3)CC2)cc1 returned Giardia killer 0.9, MCF10A rereplic 4.1%, KB-3-1 tox inactive, ASM inhibitor 0.7%, SW480 rereplic -0.5% and KB-V1 MDR tox 20.6µM*.
Cc1csc(NC(=O)Cc2coc3cc(C)c(C(C)C)cc23)n1 was read as Giardia killer -23.3, MCF10A rereplic inconclusive, KB-3-1 tox inconclusive, ASM inhibitor -5.4%, SW480 rereplic inconclusive and KB-V1 MDR tox inconclusive.
Screening CCOC(=O)C1=C(c2ccccc2)NC(=S)NC1c1cc([N+](=O)[O-])ccc1OC (centres undefined) returned Giardia killer -18.4, MCF10A rereplic -2.2%, KB-3-1 tox inactive, ASM inhibitor 2.1%, SW480 rereplic 17.0% and KB-V1 MDR tox inactive.
CC1CCN(S(=O)(=O)c2cc(C(=O)NCc3ccc(F)cc3)n(C)c2)CC1 was read as KB-3-1 tox inactive and KB-V1 MDR tox inactive.
For O=C(Nc1ccc(F)c(Cl)c1)C1CCN(S(=O)(=O)c2ccc3[nH]c(=O)ccc3c2)CC1 the results were KB-3-1 tox inactive and KB-V1 MDR tox inconclusive.
For CCS(=O)(=O)N1Cc2ccccc2CC1C(=O)Nc1nc2ccccc2s1 (centres undefined) the results were Giardia killer -2.5, MCF10A rereplic 16.9%, KB-3-1 tox inactive, ASM inhibitor 0.9%, SW480 rereplic 1.5% and KB-V1 MDR tox 16.4µM*.
For CCC(=O)N1CCN(c2ccc(Cl)cc2NC(=O)c2ccc([N+](=O)[O-])o2)CC1 the results were Giardia killer -100.6*, MCF10A rereplic inconclusive, KB-3-1 tox inactive, ASM inhibitor 1.4%, SW480 rereplic 9.2µM* and KB-V1 MDR tox inactive.
Cc1ccc(Cl)cc1NC(=O)C(=O)NCCc1sc(-c2ccc(F)cc2)nc1C was read as KB-3-1 tox inactive and KB-V1 MDR tox inactive.
Screening Cc1nc2ccc(S(=O)(=O)CCC(=O)Nc3ccc(C)c(C)c3)cc2s1 returned KB-3-1 tox inactive and KB-V1 MDR tox inactive.
Screening Cn1nnnc1SCCCNCc1cccc(OCc2ccccc2F)c1 returned KB-3-1 tox inactive and KB-V1 MDR tox inactive.
For Cc1cc(-c2nnc(SCC(=O)Nc3ccc(F)cc3F)n2N)n[nH]1 the results were Giardia killer 5.9, MCF10A rereplic -0.4%, KB-3-1 tox inactive, ASM inhibitor -3.0%, SW480 rereplic 4.3% and KB-V1 MDR tox inactive.
Cc1cccc(NC(=O)CSc2nc3ccccc3nc2N2CCC(C)CC2)c1 was read as KB-3-1 tox inactive and KB-V1 MDR tox inconclusive.
Screening CCOc1ccc(S(=O)(=O)N2CC(=O)Nc3ccccc32)cc1C#N returned Giardia killer 6.4, MCF10A rereplic 4.2%, KB-3-1 tox inactive, ASM inhibitor 1.1%, SW480 rereplic -3.7% and KB-V1 MDR tox inactive.
For O=C(Nc1ccccc1-c1ccccc1)C1CCCC1 the results were Giardia killer -4.0, MCF10A rereplic 13µM*, KB-3-1 tox 7.31µM*, ASM inhibitor -1.0%, SW480 rereplic inconclusive and KB-V1 MDR tox inconclusive.
`CCC[N+](C)(C)c1ccc(/C=C/c2ccncc2)cc1` gave KB-3-1 tox 1.46µM* and KB-V1 MDR tox inactive.
Cc1cc(C)cc(Oc2nc3c(C)cccn3c(=O)c2/C=C(\C#N)c2nc3ccccc3s2)c1 was read as KB-3-1 tox inconclusive and KB-V1 MDR tox inactive.
`COC(=O)c1cccc(C23CC4(C2)[C@H](CN(Cc2ccc(C(F)(F)F)cc2)[C@@H]4c2ccccc2)C3c2ccc(C(F)(F)F)cc2)c1` (some centres undefined) gave Giardia killer -15.6, MCF10A rereplic -0.1%, KB-3-1 tox 13µM*, ASM inhibitor 0.0%, SW480 rereplic -0.5%[9.22 µM] and KB-V1 MDR tox inactive.
COc1ccc(CN(C)C(=O)c2cc(S(=O)(=O)NCc3ccccc3)ccc2C)c(OC)c1 was read as Giardia killer 44.4, MCF10A rereplic 6.7%, KB-3-1 tox inactive, ASM inhibitor -0.6%, SW480 rereplic -22.2% and KB-V1 MDR tox inactive.
For CC1CC(C)(C)CC2(C1)NC(=O)N(CC(=O)OCc1ccc(Br)cc1)C2=O (centres undefined) the results were Giardia killer 24.2, MCF10A rereplic inconclusive, KB-3-1 tox inactive, ASM inhibitor 0.0%, SW480 rereplic 4.0% and KB-V1 MDR tox 16.4µM*.
`COc1ccc(NC(=O)c2cc3n(n2)C(C(F)(F)F)CC(c2ccc4c(c2)OCO4)N3)cc1OC` (centres undefined) gave Giardia killer -1.8, MCF10A rereplic 2.4%, KB-3-1 tox inactive, ASM inhibitor inconclusive, SW480 rereplic inconclusive and KB-V1 MDR tox 16.4µM*.
For O=C(NCCN1CCN(C(=O)c2ccc(F)cc2)CC1)C(=O)NCc1ccccc1 the results were Giardia killer 2.3, MCF10A rereplic -3.1%, KB-3-1 tox inactive, ASM inhibitor -0.7%, SW480 rereplic -12.0% and KB-V1 MDR tox inactive.
O=C1N=C(N2CCN(c3ccccc3)CC2)SC1Cc1ccccc1 (centres undefined) was read as Giardia killer 4.5, MCF10A rereplic -6.6%, KB-3-1 tox inactive, ASM inhibitor -5.5%, SW480 rereplic -2.9% and KB-V1 MDR tox 16.4µM*.
Cc1ccc(NC(=O)CCC(=O)NNC(=O)Cc2ccccc2)cc1C was read as Giardia killer -18.6, MCF10A rereplic 1.84µM*, KB-3-1 tox inactive, ASM inhibitor 0.9%, SW480 rereplic 5.9% and KB-V1 MDR tox inactive.
Screening Cc1ccc(NC(=O)c2ccccc2NS(=O)(=O)c2ccc(Cl)s2)cc1 returned Giardia killer 16.2, MCF10A rereplic 9.2µM*, KB-3-1 tox 10.3µM*, ASM inhibitor -8.2%, SW480 rereplic inconclusive and KB-V1 MDR tox 7.31µM*.
`COc1cccc(CSc2nc3ccccc3cc2C=O)c1` gave Giardia killer 18.2, MCF10A rereplic 13µM*, KB-3-1 tox inconclusive, ASM inhibitor -16.6%, SW480 rereplic 1.3µM* and KB-V1 MDR tox inconclusive.
CCCOc1ccc2c(CC)cc(=O)oc2c1C was read as Giardia killer 18.7, MCF10A rereplic 10.1%, KB-3-1 tox inactive, ASM inhibitor 2.4%, SW480 rereplic 8.0% and KB-V1 MDR tox 13µM*.
